The source of these data is PubChem BioAssay (NCI).

What all share (assay): NCI-60 one-dose screen, 48 h (100 = growth as untreated, 0 = no growth, -100 = all killed)
The subject of one test is SK-MEL-2 melanoma. The following applies: 10 µM unless noted.
Another test relates to EKVX NSCLC. Conditions: 10 µM unless noted.
A further test has as its system SN12C renal. Conditions: 10 µM unless noted.
The next test relates to UO-31 renal. The following applies: 10 µM unless noted.
Another test relates to ACHN renal. Conditions: 10 µM unless noted.
The next test concerns CAKI-1 renal. Conditions: 10 µM.
For a further test, the system named is A498 renal. Conditions: 10 µM unless noted.
Another test deals with CCRF-CEM leukemia. Conditions: 10 µM unless noted.
The subject of the next test is MOLT-4 leukemia. The following applies: 10 µM unless noted.
The test system of a further test is SR leukemia. The following applies: 10 µM unless noted.
Another test relates to RPMI-8226 leukemia. Conditions: 10 µM unless noted.
The subject of another test is OVCAR-8 ovarian. Conditions: 10 µM unless noted.
The test system of the next test is OVCAR-5 ovarian. Conditions: 10 µM unless noted.
For the next test, the system named is OVCAR-4 ovarian. Conditions: 10 µM unless noted.
The subject of another test is SK-OV-3 ovarian. Conditions: 10 µM unless noted.
The subject of a further test is IGROV1 ovarian. The following applies: 10 µM unless noted.
A further test concerns OVCAR-3 ovarian. Conditions: 10 µM unless noted.
In another test the test system is NCI/ADR-RES ovarian. The following applies: 10 µM unless noted.
The next test has as its system HS 578T breast. Conditions: 10 µM unless noted.

Compounds without any hit were thinned out: in the full panel of roughly 83,000, 20% have a hit.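 Treatment: one concentration, 48 hours, 96-well format. Scoring: percent growth, with anything below 10 considered active.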 Values without a mark were called inactive. Calls of active or inactive are those of the source.

Turning to `O=C(Nc1ccc(-n2cc(-c3ccncc3)c(-c3ccc(O)c(Cl)c3)n2)cc1)c1ccc(Cl)c(C(F)(F)F)c1`, the growth with SK-MEL-2 melanoma was -0.332% (active); in the test with EKVX NSCLC, 31.8%; in the test on SN12C renal it was 45.2%; with UO-31 renal it was 18.4%; in the test on ACHN renal, 17.4%; in the test on CAKI-1 renal, 20.5%. The growth was 77.7% in the test with A498 renal; 16.2% with CCRF-CEM leukemia; 16.8% in the test on MOLT-4 leukemia; 8.48% (active) in the test with SR leukemia; -26.9% (active) in the test with RPMI-8226 leukemia; 17.8% with OVCAR-8 ovarian. Further, the growth was 61.6% with OVCAR-5 ovarian; 62.6% in the test with OVCAR-4 ovarian; 56% with SK-OV-3 ovarian; 52.9% in the test with IGROV1 ovarian; 4.18% (active) in the test with OVCAR-3 ovarian; 18.5% in the test on NCI/ADR-RES ovarian.

For `O=C(Nc1cccc(-n2ccc3c(NC(=O)c4ccccc4)nccc32)c1)c1cccc(C(F)(F)F)c1`, the growth in the test on SK-MEL-2 melanoma was 18.8%; in the test with EKVX NSCLC, 43.4%; in the test on SN12C renal, 25%; with UO-31 renal, 22.4%; in the test with ACHN renal, 24.7%; with CAKI-1 renal, 9.21% (active). Moreover, the growth is 7.75% (active) with A498 renal; 8.28% (active) with CCRF-CEM leukemia; 13.1% in the test on MOLT-4 leukemia; 1.05% (active) in the test on SR leukemia; -36.1% (active) in the test with RPMI-8226 leukemia; 3.8% (active) with OVCAR-8 ovarian. Also, the growth with OVCAR-5 ovarian was 32.5%; with OVCAR-4 ovarian, 72.9%; in the test with IGROV1 ovarian, 15.9%; in the test with OVCAR-3 ovarian, -8.09% (active).

`O=C(Nc1ccc(-n2ccc3c(NC(=O)c4ccccc4)ncnc32)cc1)c1cccc(C(F)(F)F)c1`: the growth is 85.8% in the test with SK-MEL-2 melanoma; 63.5% with EKVX NSCLC; 60.7% in the test on SN12C renal; 45.9% with UO-31 renal; 34% in the test on ACHN renal; 27.9% in the test on CAKI-1 renal. Besides, the growth was 87.5% with A498 renal; 28.2% in the test on CCRF-CEM leukemia; 19.7% in the test on MOLT-4 leukemia; 2.8% (active) in the test with SR leukemia; 20.1% in the test on RPMI-8226 leukemia; 40.9% with OVCAR-8 ovarian. The growth is 62.3% in the test with OVCAR-5 ovarian; 97.1% in the test with OVCAR-4 ovarian; 61.2% in the test with SK-OV-3 ovarian; 43.1% in the test with IGROV1 ovarian; 54.4% in the test with OVCAR-3 ovarian; 50.7% in the test on NCI/ADR-RES ovarian.

For `O=C(NCCNc1nccc(-c2c(-c3cccc(O)c3)nc3sccn23)n1)c1ccccc1O`, the growth with SK-MEL-2 melanoma is 13.9%; in the test with EKVX NSCLC, 66.8%; in the test on SN12C renal, 48%; in the test with UO-31 renal it was 34.6%; in the test on ACHN renal it was 46.1%; in the test with CAKI-1 renal it was 24.3%. For the same compound, the growth in the test on A498 renal is 104%; with CCRF-CEM leukemia, 18.9%; with MOLT-4 leukemia, 46.2%; in the test with SR leukemia, 63.2%; with RPMI-8226 leukemia, 11.6%; in the test with OVCAR-8 ovarian it was 41.3%. For the same compound, the growth with OVCAR-5 ovarian was 88.7%; with OVCAR-4 ovarian, 96.2%; in the test on IGROV1 ovarian, 31.6%; in the test with OVCAR-3 ovarian it was 60.2%; in the test on NCI/ADR-RES ovarian it was 73.6%.

Turning to `COc1ccc(-c2nn(-c3ccc(NC(=O)c4cc(Cl)cc(Cl)c4)cc3)cc2-c2ccncc2)cc1Cl`, the growth in the test on SK-MEL-2 melanoma was 49.9%; in the test on EKVX NSCLC, 74.6%; with SN12C renal, 85%; with UO-31 renal, 25%; in the test with ACHN renal it was 63.6%; with CAKI-1 renal it was 7.27% (active). Moreover, the growth in the test with A498 renal is 50.9%; in the test with CCRF-CEM leukemia, 54.8%; in the test with MOLT-4 leukemia it was 18.9%; in the test with SR leukemia it was 50.7%; with RPMI-8226 leukemia, -11.6% (active); in the test on OVCAR-8 ovarian it was 77.5%. Moreover, the growth with OVCAR-5 ovarian was 64.8%; in the test on OVCAR-4 ovarian, 89.6%; with SK-OV-3 ovarian, 86.3%; in the test on IGROV1 ovarian it was 85.3%; in the test with OVCAR-3 ovarian, 64.1%; in the test with NCI/ADR-RES ovarian, 69.7%.

In the case of `CC[C@H]1[C@@H]2C=C[C@@H]3[C@H]4C/C=C\C(=O)NCCC[C@@H]5NC(=O)/C(=C(O)/C=C/[C@@H]4C[C@@H]3[C@H]2C[C@H]1C)C5=O`, the growth in the test on SK-MEL-2 melanoma was 46%; in the test with EKVX NSCLC it was 15.3%; in the test on SN12C renal, -66.1% (active); in the test with UO-31 renal, -78.2% (active); in the test on ACHN renal, -84.1% (active); in the test on CAKI-1 renal, -41.3% (active). The growth was -18.4% (active) in the test with A498 renal; -17% (active) with CCRF-CEM leukemia; 6.24% (active) in the test with RPMI-8226 leukemia; -54.8% (active) in the test on OVCAR-8 ovarian; 41.6% in the test with OVCAR-5 ovarian; -31.5% (active) in the test on OVCAR-4 ovarian. Moreover, the growth was 1.98% (active) with SK-OV-3 ovarian; -66.5% (active) with IGROV1 ovarian; -94.7% (active) in the test with OVCAR-3 ovarian; -2.24% (active) with HS 578T breast; -57.2% (active) in the test on NCI/ADR-RES ovarian.

For the compound `O=S(=O)(CCN1CCOCC1)Nc1cc(-c2ccc3ncnc(Nc4ccc(F)c(Cl)c4)c3c2)cnc1Cl`, the growth is 2.26% (active) with SK-MEL-2 melanoma; 7.72% (active) in the test with EKVX NSCLC; 18% with SN12C renal; -8.69% (active) in the test with UO-31 renal; 9.87% (active) in the test with ACHN renal; 17% with CAKI-1 renal. For the same compound, the growth in the test on A498 renal was -40% (active); in the test with CCRF-CEM leukemia it was 14.5%; in the test with MOLT-4 leukemia, -8.59% (active); with SR leukemia, 18.8%; in the test on OVCAR-8 ovarian, 16.1%; in the test on OVCAR-5 ovarian, 12.1%. In addition, the growth in the test on OVCAR-4 ovarian was 11.5%; in the test on SK-OV-3 ovarian it was -25.4% (active); in the test on IGROV1 ovarian, -24.1% (active); with OVCAR-3 ovarian, -8.19% (active); in the test on HS 578T breast, -18.3% (active); with NCI/ADR-RES ovarian, 48.6%.

Consider `O=C(Nc1ccc(-n2ccc3c(NC(=O)c4ccccc4)nccc32)cc1)Nc1cccc(C(F)(F)F)c1`, for which the growth in the test on SK-MEL-2 melanoma is 71.9%; in the test with EKVX NSCLC it was 65.5%; in the test with SN12C renal, 79.2%; in the test with UO-31 renal, 78%; in the test on ACHN renal, 62.2%; in the test on CAKI-1 renal, 68.6%. Moreover, the growth in the test with A498 renal is 80.7%; with CCRF-CEM leukemia, 13.8%; with MOLT-4 leukemia, 35.9%; in the test on SR leukemia, 18.8%; with RPMI-8226 leukemia, 19.4%; in the test on OVCAR-8 ovarian, 48.5%. The growth in the test with OVCAR-5 ovarian was 81.8%; in the test with OVCAR-4 ovarian, 26%; with SK-OV-3 ovarian, 92.2%; with IGROV1 ovarian it was 54.1%; in the test on OVCAR-3 ovarian it was 15.2%; with NCI/ADR-RES ovarian it was 65.7%.

On to `COc1cccc(-c2nc3sccn3c2-c2ccnc(NCCNC(=O)Nc3cccc(C(F)(F)F)c3)n2)c1`, for which the growth is 61.9% in the test with SK-MEL-2 melanoma; 61.5% in the test with EKVX NSCLC; 68.8% with SN12C renal; 39.7% in the test with UO-31 renal; 46.2% with ACHN renal; 40% in the test with CAKI-1 renal. Further, the growth is 61.6% in the test on A498 renal; 27% in the test on CCRF-CEM leukemia; 36.7% with MOLT-4 leukemia; 38.5% in the test with SR leukemia; 20.4% in the test with RPMI-8226 leukemia; 21.3% in the test with OVCAR-8 ovarian. The growth in the test with OVCAR-5 ovarian was 103%; in the test with OVCAR-4 ovarian, 91.1%; in the test with IGROV1 ovarian it was 50.9%; in the test on OVCAR-3 ovarian, 66.3%; with NCI/ADR-RES ovarian it was 27.2%.
